Measurements reported in PubChem BioAssay (EPA / NIEHS).
Values joined by “and” are separate entries in the source; they are usually repeats but may differ in a detail not shown here. Equal entries are not always repeated. Inconclusive results are not listed. Active and inactive are the calls of the source. How the source made its calls: active means hit-call score of the fitted dose curve at least 0.9, where 1 is the maximum; inconclusive means response in the unintended direction; inactive means score below 0.9.

Biological target: human Opioid Receptor Mu (Opiate Mu), OPRM1 (gene 4988) (UniProt P35372)
Experiment: NVS_GPCR_hOpiate_mu: NovaScreen (NVS) G Protein-Coupled Receptor Assay for human Opioid Receptor Mu (Opiate Mu) (AID 2283290);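 further: hits lower bound tracer signal versus DMSO meaning displacement of the ligand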
Procedure, shortened: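 Cell-free radioligand binding to membranes from CHO cells expressing the receptor; bound tracer measured by filter-based scintillation counting 2.5 hours after dosing. Loss of signal versus DMSO baseline reflects displacement; primary screen at 25 uM in duplicate, actives followed up in concentration series.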

Sequence of human Opioid Receptor Mu (Opiate Mu), OPRM1 (gene 4988) (P35372 whole entry, looked up): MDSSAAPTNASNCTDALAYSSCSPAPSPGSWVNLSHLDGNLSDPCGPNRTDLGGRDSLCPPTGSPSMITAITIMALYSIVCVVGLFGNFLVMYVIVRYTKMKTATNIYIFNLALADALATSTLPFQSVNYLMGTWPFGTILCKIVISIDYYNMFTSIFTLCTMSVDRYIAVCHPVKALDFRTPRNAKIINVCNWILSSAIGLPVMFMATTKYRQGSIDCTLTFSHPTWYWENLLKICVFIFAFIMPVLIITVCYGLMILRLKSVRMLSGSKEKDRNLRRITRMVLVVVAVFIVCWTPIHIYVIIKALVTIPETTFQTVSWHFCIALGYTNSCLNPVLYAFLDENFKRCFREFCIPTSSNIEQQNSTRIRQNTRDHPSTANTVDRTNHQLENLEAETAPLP

| SMILES | AC50 | outcome |
| --- | --- | --- |
| O=C1C2(Cl)C3(Cl)C4(Cl)C(Cl)(Cl)C5(Cl)C3(Cl)C1(Cl)C5(Cl)C24Cl (stereo unspecified) | 1.63 µM (active) and 2.66 µM (active) and 1.08 µM (active) | – |
| O=C(Nc1ccc2[nH]ccc2c1)c1cc2cc(F)ccc2n1Cc1cccc(F)c1 | – | inactive |
| ClC1=C(Cl)[C@]2(Cl)[C@H]3[C@H]([C@H]4C=C[C@H]3C4)[C@@]1(Cl)C2(Cl)Cl | – | inactive |
| C=C(C)C(=O)[O][Sn]([CH2]CCC)([CH2]CCC)[CH2]CCC | 0.653 µM (active) | – |
| CC(C)(C)c1cc(O)ccc1O | – | inactive |
| O=C(OC1CCCCC1)c1ccccc1C(=O)OC1CCCCC1 | – | inactive |
| O=C(O)C(F)(F)C(F)(F)C(F)(F)C(F)(F)C(F)(F)C(F)(F)C(F)(F)C(F)(F)C(F)(F)C(F)(F)F | 12.4 µM (active) | – |
| Nc1ncc([N+](=O)[O-])s1 | 17.6 µM (active) | – |
| CC(=O)[O][Hg][c]1ccccc1 | 0.0908 µM (active) | – |
| CC(C)(C)CC(C)(C)c1ccc(O)cc1 | 16.7 µM (active) | – |
| CCOP(=S)(OCC)SCSP(=S)(OCC)OCC | – | inactive |
